# From the supplement of paper PMC3334620
# The full ranking holds about 33,000 sequences; the median of “E-score (-0.5 to 0.5)” is about -0.016, and the highest 2% start at about 0.32. Only a selection was taken, and the highest values are over-represented in it overall.
# Target: T1, Stp1 (UniProt B3LFK1)
# T1 sequence: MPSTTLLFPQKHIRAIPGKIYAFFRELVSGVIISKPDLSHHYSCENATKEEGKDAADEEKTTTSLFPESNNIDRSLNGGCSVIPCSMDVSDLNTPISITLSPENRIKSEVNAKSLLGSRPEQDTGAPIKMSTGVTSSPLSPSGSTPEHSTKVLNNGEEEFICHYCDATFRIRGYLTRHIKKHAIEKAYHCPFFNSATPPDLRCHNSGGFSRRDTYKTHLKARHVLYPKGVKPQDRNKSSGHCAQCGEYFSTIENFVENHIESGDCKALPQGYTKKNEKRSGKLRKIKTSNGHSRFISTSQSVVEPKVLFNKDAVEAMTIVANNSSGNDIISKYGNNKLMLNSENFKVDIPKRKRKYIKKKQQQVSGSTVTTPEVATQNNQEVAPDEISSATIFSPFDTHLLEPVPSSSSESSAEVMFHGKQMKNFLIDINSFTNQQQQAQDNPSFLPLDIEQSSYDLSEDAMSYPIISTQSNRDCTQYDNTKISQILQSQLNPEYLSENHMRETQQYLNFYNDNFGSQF
# Experiment: PBM E-score (8-mer binding enrichment) (E-score (-0.5 to 0.5)); higher = stronger / more preferred TF binding
# Conditions: protein concentration: 200 nM; construct: GST-full length
# Method: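 Universal 'all 10-mer' protein binding microarrays (Agilent AMADID 015681) probed with GST-tagged S. cerevisiae TFs (full-length or DBD) made by in vitro transcription/translation (PURExpress), about 100-200 nM. Bound TF was detected with fluorescent anti-GST. Each ungapped 8-mer (which stands for itself and its reverse complement) is scored by the PBM enrichment score (E-score), a modified Wilcoxon-Mann-Whitney statistic from -0.5 to +0.5, computed with the Universal PBM Analysis Suite. Scale: above 0.35 generally sequence-specific binding.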
row,Sequence,PBM E-score
1,CCCTGATC,-0.255
2,CTATCGCC,0.0882
3,CCATGAGA,-0.118
4,AACAGCGT,0.0405
5,TGGCAACA,0.195
6,AACGCCCC,0.213
7,CACTAGTG,0.056
8,AGTTCATG,0.0464
9,ATAGTTCG,0.0223
10,CTGAGGCA,0.192
11,TCCGGCGA,0.1
12,GCCGTAAC,0.33
13,AGGTGAAG,-0.132
14,GGCTGACA,0.0532
15,GGGCGGGA,-0.11
16,GCAGCGCC,0.33
17,GTTGTGGA,-0.0929
18,AGCCTTGG,-0.138
19,CGTAAGGC,0.358
20,GCCTCGTA,0.346
21,ACCGCACA,-0.0115
22,AACGGCAC,0.472
23,AGAGTATG,-0.303
24,GACACTCC,0.0152
25,CCCACGGA,0.00496
26,CCAAGACA,-0.137

row,Sequence,PBM E-score
1,AATACGGT,0.0778
2,CGACTACC,-0.22
3,ACTCTCAG,0.0178
4,AATACGGC,0.453
5,CGGACGGC,0.442
6,TGTGCAAA,-0.111
7,CACTCTGC,-0.129
8,ACGGTGCC,0.396
9,ACGCGGTG,0.0603
10,CTCGACAA,-0.0792
11,AAAGCCAC,0.123
12,CCAAGGCA,0.173
13,CGCAAGGC,0.388
14,GCTGGGTA,-0.175
15,CCCCCTAG,-0.354
16,AGGGCGTG,-0.0356
17,AGCCTCGC,0.0691
18,CGCCGTTC,0.464
19,GGAGTCAC,-0.236
20,ACTTATCC,-0.0589
21,CAAAACGC,0.322
22,ACGTGCGC,0.165
23,ACCGCGGC,0.384
24,GGACAATA,0.0607
25,TAAGGCGA,0.315
26,CAATAAAG,0.217

row,Sequence,PBM E-score
1,ACGCCTTG,0.348
2,AAGGCAAA,0.247
3,TCGCCGAA,0.105
4,CGCCGCCA,0.154
5,ATCGCCGC,0.45
6,ATTGCGCG,0.32
7,GACACGGA,0.315
8,TACCGTAA,0.0576
9,ATATGCCC,-0.155
10,AGGGGGCG,-0.0306
11,ATGACGCC,0.2
12,TGGCGCAA,0.298
13,GGCGCCTA,0.362
14,ATTTGCCG,0.335
15,GACGGGGC,0.143
16,ACGGCACC,0.484
17,CCGCCGGA,0.0267
18,TATGCATA,0.00403
19,CACCCTAG,-0.172
20,AAGGCACT,0.323
21,CCGCGGCG,0.435
22,AATGCACC,-0.0414
23,CAGTGGGG,-0.239
24,AGCGCCCA,-0.225
25,CGACGCCC,0.0245
26,AGGCGACG,0.209

row,Sequence,PBM E-score
1,AACGCGCT,0.0273
2,GAAGGGCA,0.231
3,CGCCGTAC,0.487
4,CTTATAGC,-0.0511
5,AGGCACAT,0.276
6,GATGCCGC,0.466
7,ACCACTAT,-0.127
8,AGCGGCCC,-0.00454
9,AACGGCTT,0.366
10,AGCGGCAT,0.406
11,AGGCGTAG,-0.0223
12,CATTGCGG,0.158
13,CCGACCAG,-0.144
14,CTTGGCAA,-0.119
15,GAGGCACA,0.332
16,AACACTCT,0.00778
17,CCAGCGAA,-0.209
18,ACCCGCAC,0.129
19,GATGCGGA,0.104
20,CCCGGCAG,-0.227
21,AGAGTGTC,0.0784
22,CGGCAATC,0.332
23,AGCCGCGG,0.376
24,CAGCGCCG,0.446
25,AGGCTTCA,-0.0829
26,AATTGCCA,-0.00723

row,Sequence,PBM E-score
1,ATTGAGGC,0.146
2,CAGTACGC,-0.111
3,CGGCGCCC,0.38
4,ACGGCGAG,0.437
5,CAGAGCTG,-0.147
6,ATGAGAAT,0.146
7,ACCTTACC,0.0147
8,GCTCGAAC,-0.0559
9,ACCGTTGA,-0.134
10,GAATTCTC,0.0702
11,GCGCGGCA,0.483
12,GTATACCA,0.0622
13,CCAGTGCC,0.179
14,GGAGTGAA,-0.0852
15,ACTCCCAG,-0.264
16,CCGCGGCA,0.441
17,ATCAGTTG,0.00725
18,AACGCGCC,0.361
19,TCGGCTAA,0.145
20,ACACACTG,-0.0947
21,CAGGGCGC,0.363
22,ACGAGGTA,-0.0774
23,TAAGATGA,0.0182
24,AAGGCTCA,0.16
25,GCAGGCAC,0.0604
26,CCCGGCGC,0.121

row,Sequence,PBM E-score
1,TCCCCAAA,-0.0405
2,AATGGTCT,-0.0756
3,CGCGTGCC,0.325
4,CTCTGAAA,0.0291
5,CCCGGTTA,-0.0439
6,CCGTATAA,0.341
7,ACCGCGGT,-0.3
8,CGAGGGCG,-0.052
9,ATCGGCAT,0.238
10,GAAAGGAC,0.0713
11,CAGATTGC,0.057
12,ACGTATAA,0.113
13,GAAGGCGA,0.129
14,CCAGAGAG,-0.245
15,CACCTCCG,-0.0858
16,AGGCTATG,-0.196
17,CTGGAGGC,-0.0215
18,AAAACGGT,-0.0136
19,CAGGCCAG,-0.0909
20,GAAAACGC,0.119
21,ACCGTGCA,-0.0437
22,AGCGCCGG,0.174
23,CCTCCTGC,-0.205
24,GACCAGCC,-0.259
25,AGCGGAAC,-0.0267
26,CAGCTCTC,-0.325

row,Sequence,PBM E-score
1,ACAACGGC,0.308
2,TAGCCGAA,0.00682
3,AATATAAG,0.32
4,GGTGAGGA,0.0236
5,CCCGTACC,0.191
6,AGGCGCGC,0.308
7,AAAAAGTG,0.204
8,CCGGCCGC,-0.018
9,AACACGGC,0.449
10,TCCGTAGA,0.0858
11,AGATTTCC,-0.00021
12,AGGACGGC,0.324
13,CAGCGGGA,-0.174
14,TACTGTAA,0.021
15,ATCTGCTC,-0.272
16,AACGCCTA,0.0856
17,ATAAACAT,0.222
18,AAGTGTGC,0.122
19,CTAGGTTA,0.00212
20,GCGATGCC,0.319
21,CAACCACG,0.0433
